Consider 10 compounds from PubChem BioAssay.

Active and inactive are the calls of the source.

Test [1] is described as follows: binders of probe aFSTL3 on microarray, primary screen, stem cell growth factor project, biochemical, small-molecule microarray, fluorescence 635/667 (AID 1064).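 Note: measures binding of the biotinylated anti-FSTL3 antibody to printed compounds.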 Particulars: higher = more signal.
Test [2] is described as follows: binders from COS7 lysate, DM2A8 probe, primary screen, torsin A project, cell lysate, small-molecule microarray, fluorescence 635/667 (AID 1065). To be noted: higher = more signal, COS7 lysate expressing mutant human TOR1A.
The nature of test [3]: binders of probe aFGF2 on microarray, primary screen, stem cell growth factor project, biochemical, small-molecule microarray, fluorescence 635/667 (AID 1067).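 Note: measures binding of biotinylated aFGF2 protein to printed compounds on slides; z-score merges feature fluorescence and signal-to-noise across triplicate slides.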 Particulars: higher = more signal.
A short description of test [4]: binders of probe aFGF10 on microarray, primary screen, stem cell growth factor project, biochemical, small-molecule microarray, fluorescence 635/667 (AID 1071).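 Note: score merges 667 nm spot intensity and signal to noise from triplicate slides.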 Particulars: higher = more signal.
Test [5] has as its target Neurogenic locus notch homolog protein 2 (Homo sapiens) (UniProt Q04721). The test is described as follows: Notch2 binders on small-molecule microarrays, primary screen, biochemical, small-molecule microarray, 635 nm fluorescence, stem cell growth factors (AID 1073). Particulars: Notch2 binding, higher = more signal.
Test [6] concerns the target Pro-neuregulin-1, membrane-bound isoform (Homo sapiens) (UniProt Q02297). The experiment in a line: NRG1 binders on small-molecule microarrays, primary screen, psychiatric disease protein project, biochemical, small-molecule microarray, fluorescence 635/667 (AID 1075).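 Note: score combines 667 nm spot fluorescence with signal to noise.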 To be noted: NRG1 binding, 635 nm fluorescence, higher = more signal.
Test [7] relates to Neuregulin-1 EGF-like domain. The test is described as follows: binders of neuregulin-1 EGF-like domain, primary screen, biochemical, small-molecule microarray, 635 nm fluorescence (AID 1081).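 Note: binding of the protein to compounds printed on small-molecule microarray slides.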 Particulars: small-molecule microarray binding, higher = more signal.
A short description of test [8]: FRG1 promoter luciferase signal modulators, primary screen, FRG1 inhibition for FSHD, cell-based, C2C12 myotubes, firefly/Renilla luciferase, luminescence (AID 1084). To be noted: higher = more signal, called active from +8 up or from −8 down.
Test [9] is described as follows: binders of probe aFST on microarray, primary screen, stem cell growth factor project, biochemical, small-molecule microarray, fluorescence 635/667 (AID 1086).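 Note: score merges 667 nm fluorescence with signal-to-noise of each printed compound spot.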 To be noted: higher = more signal.
Test [10] can be described thus: binders of probe aHhip on microarray, primary screen, stem cell growth factor project, biochemical, small-molecule microarray, fluorescence 635/667 (AID 1087).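 Note: score merges spot fluorescence at 667nm with spot signal to noise ratio.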 Particulars: higher = more signal.
Test [11] concerns PRMT1 (protein arginine N-methyltransferase 1). The experiment in a line: PRMT1 binders on small-molecule microarrays, primary screen, biochemical, small-molecule microarray, 635 nm fluorescence (AID 1088).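 Note: binding of Prmt1 protein to compounds spotted on small-molecule microarray slides.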 To be noted: small-molecule microarray binding, higher = more signal.
Test [12] can be described thus: yeast growth modulation, basal conditions, primary screen, YJM789 clinical isolate, OD600, 24 h (AID 1089).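 Note: growth of clinical yeast isolate S. cerevisiae YJM 789 seeded 1000 cells per well; test concentration not given here.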 To be noted: S. cerevisiae YJM789 growth, higher = more signal, called active from +8 up or from −8 down.
The nature of test [13]: fission yeast growth modulation, primary screen, strain 972, OD600, 24 h, no modulator (AID 1090).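 Note: basal condition with compound alone and no growth modifier present; test concentration not given here.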 To be noted: S. pombe 972 growth, higher = more signal, called active from +8 up or from −8 down.
Test [14] can be described thus: S. cerevisiae growth modulation with rapamycin, primary screen, strain BY4716, OD600, 96 h (AID 1091). Note: test concentration not given here. To be noted: higher = more signal, called active from +8 up or from −8 down.
In test [15] the target is Torsin-1A-interacting protein 2 (Homo sapiens) (UniProt Q8NFQ8). The experiment in a line: LULL1 binders on small-molecule microarray, primary screen, cell lysate, human LULL1 lysate, 635/667 nm fluorescence (AID 1092).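 Note: score merges per-feature 667 nm fluorescence with signal-to-noise.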 Particulars: hLULL1 lysate binding, 635 nm fluorescence, higher = more signal.
A short description of test [16]: E. coli growth modulation, two-sided OD650, primary screen, E. coli filamentation project, strain DRC41, 24 h (AID 1093).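 Note: MC1000 strain lacking acrAB efflux and sulA so SOS filamentation is blocked; test concentration not given here.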 To be noted: OD650, 24 h, higher = more signal, called active from +8 up or from −8 down.
Test [17] can be described thus: small-molecule microarray binders of probe aLefty2, primary screen, biochemical, biotinylated probe, 635/667 nm fluorescence (AID 1094).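 Note: score merges spot fluorescence near 667 nm with spot signal-to-noise ratio.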 To be noted: higher = more signal.
The test system of test [18] is Noggin (protein binding on small-molecule microarray). The test is described as follows: Noggin binders on small-molecule microarray, primary screen, biochemical, 635/667 nm fluorescence (AID 1095).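 Note: score merges 667 nm feature fluorescence with signal to noise over triplicate slides.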 Particulars: 635 nm fluorescence, higher = more signal.
Test [19] has as its target Neurogenic locus notch homolog protein 3 (Homo sapiens) (UniProt Q9UM47). The experiment in a line: NOTCH3 binders on small-molecule microarray, primary screen, biochemical, 635/667 nm fluorescence (AID 1096). To be noted: NOTCH3 binding, 635 nm fluorescence, higher = more signal.
A short description of test [20]: small-molecule microarray binders of probe aEGFR, primary screen, biochemical, biotinylated probe, 635/667 nm fluorescence (AID 1097).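 Note: probe is a biotinylated anti-EGFR antibody binding compounds printed on slides; score combines fluorescence near 667 nm and signal to noise of each spot.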 To be noted: higher = more signal.

Neurogenic locus notch homolog protein 2 (Homo sapiens), sequence (Q04721 whole entry, looked up, canonical isoform): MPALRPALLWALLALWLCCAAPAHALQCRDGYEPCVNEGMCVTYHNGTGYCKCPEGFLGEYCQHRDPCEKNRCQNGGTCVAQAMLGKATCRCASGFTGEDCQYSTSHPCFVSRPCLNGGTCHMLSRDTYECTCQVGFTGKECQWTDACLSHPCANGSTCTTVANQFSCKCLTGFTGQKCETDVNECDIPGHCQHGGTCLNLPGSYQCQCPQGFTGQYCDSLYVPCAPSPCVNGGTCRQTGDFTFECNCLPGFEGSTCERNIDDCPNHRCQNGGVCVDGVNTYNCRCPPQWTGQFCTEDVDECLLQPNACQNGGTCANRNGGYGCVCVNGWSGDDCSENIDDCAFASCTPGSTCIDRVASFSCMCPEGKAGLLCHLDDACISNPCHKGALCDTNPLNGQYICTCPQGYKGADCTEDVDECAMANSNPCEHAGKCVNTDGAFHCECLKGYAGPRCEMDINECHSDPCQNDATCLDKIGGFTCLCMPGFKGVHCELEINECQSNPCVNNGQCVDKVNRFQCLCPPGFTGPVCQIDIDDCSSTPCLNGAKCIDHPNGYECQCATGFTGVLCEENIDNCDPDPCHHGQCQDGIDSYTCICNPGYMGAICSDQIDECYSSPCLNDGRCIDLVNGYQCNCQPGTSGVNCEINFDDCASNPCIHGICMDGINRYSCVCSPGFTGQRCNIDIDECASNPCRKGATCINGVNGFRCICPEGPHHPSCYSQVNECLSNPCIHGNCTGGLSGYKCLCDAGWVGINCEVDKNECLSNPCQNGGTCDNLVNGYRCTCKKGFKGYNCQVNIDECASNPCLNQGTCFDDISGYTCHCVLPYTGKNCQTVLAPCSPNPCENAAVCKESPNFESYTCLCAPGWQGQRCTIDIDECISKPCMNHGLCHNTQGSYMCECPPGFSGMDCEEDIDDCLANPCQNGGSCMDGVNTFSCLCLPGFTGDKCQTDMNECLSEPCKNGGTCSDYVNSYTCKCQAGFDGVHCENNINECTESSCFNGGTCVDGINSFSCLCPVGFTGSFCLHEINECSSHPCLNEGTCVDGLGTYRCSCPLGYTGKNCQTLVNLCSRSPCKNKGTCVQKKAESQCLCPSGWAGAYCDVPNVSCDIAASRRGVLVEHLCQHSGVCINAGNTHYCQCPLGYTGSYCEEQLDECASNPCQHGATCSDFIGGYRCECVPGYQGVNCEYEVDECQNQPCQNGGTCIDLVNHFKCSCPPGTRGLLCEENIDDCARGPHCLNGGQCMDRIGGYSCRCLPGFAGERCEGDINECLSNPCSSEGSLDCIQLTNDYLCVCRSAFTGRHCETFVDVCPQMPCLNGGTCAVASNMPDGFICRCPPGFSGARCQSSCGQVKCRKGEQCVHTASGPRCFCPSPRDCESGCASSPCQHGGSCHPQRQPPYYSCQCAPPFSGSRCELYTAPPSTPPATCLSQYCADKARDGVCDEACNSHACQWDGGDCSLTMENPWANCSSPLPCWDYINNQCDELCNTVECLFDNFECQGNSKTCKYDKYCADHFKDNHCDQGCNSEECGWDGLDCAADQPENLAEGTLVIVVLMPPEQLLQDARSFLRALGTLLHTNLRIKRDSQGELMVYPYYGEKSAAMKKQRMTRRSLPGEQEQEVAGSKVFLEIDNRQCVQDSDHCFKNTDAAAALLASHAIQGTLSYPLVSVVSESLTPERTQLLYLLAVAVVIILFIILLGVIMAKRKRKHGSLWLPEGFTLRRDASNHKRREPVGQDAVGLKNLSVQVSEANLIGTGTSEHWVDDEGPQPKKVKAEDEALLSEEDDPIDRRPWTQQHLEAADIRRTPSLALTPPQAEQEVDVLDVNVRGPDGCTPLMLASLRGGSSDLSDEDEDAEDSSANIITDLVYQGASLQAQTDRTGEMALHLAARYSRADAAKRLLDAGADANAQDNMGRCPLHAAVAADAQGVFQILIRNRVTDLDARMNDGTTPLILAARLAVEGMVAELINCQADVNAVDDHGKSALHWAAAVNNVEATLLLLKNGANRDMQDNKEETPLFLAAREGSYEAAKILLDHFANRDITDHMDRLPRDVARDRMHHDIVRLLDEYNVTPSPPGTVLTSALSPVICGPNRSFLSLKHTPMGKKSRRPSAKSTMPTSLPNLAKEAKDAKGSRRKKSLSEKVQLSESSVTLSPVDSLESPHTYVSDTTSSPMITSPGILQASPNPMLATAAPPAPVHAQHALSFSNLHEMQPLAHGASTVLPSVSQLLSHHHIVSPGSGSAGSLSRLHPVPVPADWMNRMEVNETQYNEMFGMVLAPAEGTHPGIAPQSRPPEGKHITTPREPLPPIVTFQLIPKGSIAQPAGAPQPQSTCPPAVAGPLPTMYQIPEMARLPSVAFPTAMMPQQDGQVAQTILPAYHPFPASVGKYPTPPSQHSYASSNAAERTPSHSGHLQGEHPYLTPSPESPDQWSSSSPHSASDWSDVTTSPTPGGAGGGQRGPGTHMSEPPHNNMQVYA
Pro-neuregulin-1, membrane-bound isoform (Homo sapiens), sequence (Q02297 whole entry, looked up, the tested form may be a part, canonical isoform): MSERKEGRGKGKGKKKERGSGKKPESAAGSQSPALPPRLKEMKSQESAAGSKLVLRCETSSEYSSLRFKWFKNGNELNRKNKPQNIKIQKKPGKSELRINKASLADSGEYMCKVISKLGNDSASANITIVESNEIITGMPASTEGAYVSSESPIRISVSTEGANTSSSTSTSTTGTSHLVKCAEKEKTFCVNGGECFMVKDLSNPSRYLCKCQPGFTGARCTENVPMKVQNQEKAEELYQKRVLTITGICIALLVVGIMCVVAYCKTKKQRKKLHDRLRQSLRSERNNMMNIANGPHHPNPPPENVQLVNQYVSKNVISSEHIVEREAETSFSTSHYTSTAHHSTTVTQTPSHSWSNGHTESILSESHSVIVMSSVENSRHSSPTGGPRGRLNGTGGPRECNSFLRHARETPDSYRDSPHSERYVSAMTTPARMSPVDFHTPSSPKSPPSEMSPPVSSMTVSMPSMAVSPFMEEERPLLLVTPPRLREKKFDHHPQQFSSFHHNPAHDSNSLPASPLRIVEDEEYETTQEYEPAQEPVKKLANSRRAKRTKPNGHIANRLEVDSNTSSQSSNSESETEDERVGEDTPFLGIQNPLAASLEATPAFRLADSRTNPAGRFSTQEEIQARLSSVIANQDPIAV
Torsin-1A-interacting protein 2 (Homo sapiens), sequence (Q8NFQ8 whole entry, looked up): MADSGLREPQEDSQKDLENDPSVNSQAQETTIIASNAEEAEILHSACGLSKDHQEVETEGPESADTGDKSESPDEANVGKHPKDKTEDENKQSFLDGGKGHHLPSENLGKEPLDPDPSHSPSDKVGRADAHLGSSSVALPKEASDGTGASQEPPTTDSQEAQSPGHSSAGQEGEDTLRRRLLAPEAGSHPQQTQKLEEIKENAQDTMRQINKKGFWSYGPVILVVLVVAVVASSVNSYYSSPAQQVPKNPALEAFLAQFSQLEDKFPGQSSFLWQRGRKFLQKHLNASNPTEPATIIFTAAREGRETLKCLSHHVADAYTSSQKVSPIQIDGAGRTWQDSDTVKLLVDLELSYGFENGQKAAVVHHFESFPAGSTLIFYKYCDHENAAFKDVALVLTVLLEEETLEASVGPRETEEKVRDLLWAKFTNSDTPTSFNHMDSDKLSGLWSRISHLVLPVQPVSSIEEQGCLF

Turning to `CC(C)OC(=O)C1=CCC(c2cccc(Cl)c2)O1` (stereo not given), the composite z-score in test [1] is -0.206; in test [2] it was -0.125; in [3] it was -0.0717; in test [4], -0.348; in test [5] it was -1.12; in [6], 0.754. Also, the composite z-score was 1.06 in test [7]; -0.332 in test [9]; -0.409 in [10]; 0.559 in test [11]; 3.3 in [15]; -0.245 in test [17]. The composite z-score in test [18] was -0.523; in test [19], -0.129; in test [20], -0.306. In addition, the z-score was -0.716 (inactive) in [8]; -3.2 (inactive) in test [12]; -5.63 (inactive) in [13]; -1.11 (inactive) in [14]; 1.09 (inactive) in [16].

On to `CN1C(=O)C2C=CC(C(O)c3ccc(Br)cc3)N(Nc3ccccc3)C2C1=O` (stereo not given), for which the composite z-score in test [1] was 0.607; in test [2] it was 1.46; in [3], -0.0747; in test [4] it was -0.287; in test [5], -0.468; in test [6], 0.648. Also, the composite z-score was 0.728 in test [7]; -0.118 in test [9]; -0.0346 in test [10]; -0.897 in test [11]; 1.27 in [15]; 0.296 in [17]. Besides, the composite z-score in test [18] was -1.48; in test [19], -1.17; in test [20] it was -0.0594. The z-score in [8] is 0.665 (inactive); in test [12], 0.947 (inactive); in [13] it was -0.0449 (inactive); in [14] it was 0.878 (inactive); in test [16], -0.54 (inactive).

As for `COC(=O)c1nc2oc1CC[C@@H](CO)NC(=O)N(C)Cc1cn(nn1)C[C@H](Cc1ccccc1)NC2=O`, the composite z-score in [1] is 0.0478; in test [2], -0.871; in test [3], -0.0982; in test [4] it was 0.0055; in test [5], 0.242; in [6] it was 1.01. Moreover, the composite z-score in test [7] is 1.09; in [9], -0.324; in test [10] it was -0.226; in test [11], 0.594; in test [15] it was 2.59; in test [17] it was -0.139. Further, the composite z-score is 1.04 in test [18], 0.175 in test [19] and -0.181 in test [20]. The z-score in test [8] was -0.605 (inactive); in test [12] it was 0.654 (inactive); in test [13] it was -3.35 (inactive); in [14], -0.858 (inactive); in test [16], 2.05 (inactive).

Take `CCCNC(=O)[C@@]1(C)c2ccccc2C(=O)N(C(C)C)[C@H]1c1ccc(CO)cc1`: the composite z-score in test [1] is 1.01; in test [2], -0.214; in [3] it was -0.0704; in [4], -0.425; in test [5], -0.963; in test [6], 0.447. Moreover, the composite z-score in test [7] is 1.3; in [9] it was -0.35; in test [10], -0.226; in test [11], -0.535; in test [15], 2.75; in [17], 0.0692. The composite z-score is -0.827 in [18], -1.05 in test [19] and -0.174 in test [20]. For the same compound, the z-score in [8] was -0.51 (inactive); in test [12], -0.141 (inactive); in [13], -0.712 (inactive); in test [14], -0.397 (inactive); in test [16], -1.2 (inactive).

With `O=S(=O)(NCCCO)c1ccc(Br)cc1`, the composite z-score is -0.109 in test [1]; 1.04 in test [2]; -0.112 in [3]; 0.209 in test [4]; 0.433 in test [5]; 1.07 in test [6]. Further, the composite z-score in test [7] was 1.07; in test [9], 0.14; in [10] it was -0.226; in [11], 0.607; in [15], 1.18; in test [17], -0.18. Also, the results for the composite z-score in [18], in [19] and in [20] were 0.355, -0.271 and -0.0363, respectively. For the same compound, the z-score in test [8] was -1.91 (inactive); in test [12] it was -1.72 (inactive); in test [13] it was -1.57 (inactive); in test [14] it was -0.531 (inactive); in test [16] it was 0.707 (inactive).

As for `C#C[C@H](O[Si](C#CCCCCCC)(C(C)C)C(C)C)c1ccccc1`, the composite z-score is -0.441 in test [1]; -0.0593 in [2]; -0.0994 in test [3]; 0.323 in [4]; -0.55 in [5]; -0.204 in [6]. Besides, the composite z-score in test [7] was 0.0885; in [9] it was -0.748; in [10] it was -0.217; in test [11], 0.631; in test [15], 0.432; in test [17] it was -0.114. Also, the composite z-score is 0.186 in test [18], 0.13 in test [19] and -0.171 in [20]. Besides, the z-score in test [8] is 0.0077 (inactive); in [12], 0.0821 (inactive); in [13], 0.384 (inactive); in test [14], -0.653 (inactive); in [16] it was 0.411 (inactive).

Take `Cc1ccc(F)cc1S(=O)(=O)N[C@@H]1CCN(Cc2ccc(C(F)(F)F)cc2)C1`: the composite z-score was -0.234 in test [1]; 0.588 in [2]; -0.198 in [3]; -1.06 in [4]; -1.26 in [5]; 0.0824 in test [6]. Besides, the composite z-score in [7] is -0.19; in [9] it was -0.47; in test [10] it was -0.283; in [11], 1.14; in test [15], 1.08; in test [17], -0.227. For the same compound, the results for the composite z-score in [18], in test [19] and in test [20] were 0.412, -0.145 and -0.218, respectively. Also, the z-score in test [8] is -3.87 (inactive); in test [12], -1.27 (inactive); in test [13], -20.3 (active); in test [14], -1.1 (inactive); in test [16], -4.8 (inactive).

As for `CC(c1ccccc1)C(O)C1C=CC2C(=O)N(c3ccccc3)C(=O)C2N1Nc1ccccc1F` (stereo not given), the composite z-score in test [1] was -0.0296; in test [2] it was 0.267; in [3], 0.0786; in [4] it was 0.26; in [5], 0.917; in [6] it was 1.28. For the same compound, the composite z-score in test [7] was 0.679; in test [9] it was 1.34; in test [10], -0.191; in test [11] it was 1.26; in [15] it was 2.87; in [17], 0.0841. Besides, the composite z-score in test [18] is -0.138; in test [19], 1.14; in test [20], -0.0192. The z-score is 0.985 (inactive) in test [8]; -1.11 (inactive) in test [12]; 1.15 (inactive) in test [13]; -1.99 (inactive) in test [14]; 0.198 (inactive) in test [16].

Regarding `C=CC[C@@]1(C(=O)NCc2ccccc2)N=C(c2ccc(OCCCO)cc2)O[C@@H]1c1ccccc1CN=[N+]=[N-]`, the composite z-score in [1] is 0.351; in test [2] it was -0.651; in [3] it was 0.153; in test [4] it was 0.799; in test [5], 1.54; in test [6] it was 1.57. Moreover, the composite z-score is 1.2 in [7]; 1.44 in [9]; -0.0237 in test [10]; 0.985 in test [11]; 3.17 in test [15]; 0.418 in [17]. Further, the composite z-score in test [18] turned out to be 0.0824; in test [19], 0.901; in [20], 0.0149. Besides, the z-score in test [8] was -2.56 (inactive); in test [12] it was 0.371 (inactive); in test [13] it was 1.68 (inactive); in test [14] it was 4.84 (inactive); in test [16], -0.759 (inactive).

On to `C=C(/C(=C/C[C@@H](OC(C)=O)c1ccc(CO)o1)c1cnc2ccccc2c1)C(C)C`, for which the composite z-score was -0.524 in test [1]; 1.53 in test [2]; -0.0766 in test [3]; 1.13 in [4]; 1.53 in test [5]; 0.766 in [6]. In addition, the composite z-score is 1.32 in [7]; 0.284 in test [9]; -0.0618 in test [10]; 1.55 in test [11]; 1.86 in test [15]; -0.11 in test [17]. Further, the composite z-score was 1.08 in test [18], 1.07 in [19] and 0.0367 in test [20]. Besides, the z-score was 0.439 (inactive) in [8]; 1.2 (inactive) in [12]; -0.767 (inactive) in [13]; 0.375 (inactive) in test [14]; 1.27 (inactive) in test [16].
